Among the data in ChEMBL document CHEMBL1157539, “Thousands of chemical starting points for antimalarial lead identification” (Nature, 2010) are Inhibition values, retold here.

Usually Inhibition stands for the change of the read-out against control, counted positive when it falls. Read a high Inhibition as a response far below the control.

Holding throughout (assay type): functional
For assay [1], the system named is Plasmodium falciparum. In words: GSK_TCMDC: Inhibition of Plasmodium falciparum 3D7 in whole red blood cells, using parasite LDH activity as an index of growth. Test compounds present at 2uM.
Assay [2] has as its system Plasmodium falciparum. The assay is described as follows: GSK_TCMDC: Inhibition of Plasmodium falciparum Dd2 in whole red blood cells, using parasite LDH activity as an index of growth. Test compounds present at 2uM.
In another assay the test system is HepG2. In words: GSK_TCMDC: Percent inhibition of human HepG2 cell line. Test compounds present at 10uM.

Values joined by “and” are separate entries in the source; they are usually repeats but may differ in a detail not shown here. Equal values may be shown once.

As to `Cc1cc(NCCCOc2ccc(Cl)cc2)nc(NCc2ccccc2)n1.Cl`, the Inhibition with Plasmodium falciparum [1] stood at 95%; with Plasmodium falciparum [2], 20%; in the assay on HepG2 it was 45%.
In the same order, the values of `COc1ccc(Cn2c(SCc3ccc(C)cc3)nc3cc(OC)c(OC)cc3c2=N)cc1Cl` are 92%, 7% and 50%.
In the same order, the values of `O=C(NC1CCN(Cc2ccccc2)CC1)c1cccc(-c2cc3cc(Cl)c(Cl)cc3[nH]2)c1.O=C(O)C(F)(F)F` are 100%, 86% and 15%.
In the same order, the values of `CCC[C@@H]([C@@H](CC1CCCCC1)C(=O)NC(C(=O)Nc1nccs1)C(CC)c1ccccc1)N(O)C=O` (stereo partly specified) are 89%, 19% and 50%.
In the case of `CC(C)Cn1c(Sc2ccc(C#N)c([N+](=O)[O-])c2)nnc1-c1cccs1`, the values for the Inhibition with Plasmodium falciparum [1], with Plasmodium falciparum [2] and in the assay with HepG2 were 90%, 32% and 9%, respectively.
`CC(C)C1C(O)=C(c2ccc3ccccc3c2)C(=O)N1Cc1ccsc1` (stereo unspecified): the Inhibition with Plasmodium falciparum [1] worked out at 88%; in the assay with Plasmodium falciparum [2], 82%; in the assay with HepG2, 11%.
On to `O=C(NCCCCN1CCC(c2ccc3c(c2OCC2COCO2)CCCC3)CC1)c1ccc(-c2ccc(C(F)(F)F)cc2)cc1` (stereo unspecified), for which the Inhibition in the assay with Plasmodium falciparum [1] is given as 99%; in the assay on Plasmodium falciparum [2], 45%; in the assay with HepG2, 91%.
The like results for `COc1c(Br)cc(Br)cc1-c1ccc(CN2C3CCCC2CCC3)[nH]1.Cl` were, in that order, 88%, 83% and 42%.
Turning to `CCN(CC)CCCNc1ncc2c(-c3ccc(NC(=O)Nc4cc(C(F)(F)F)ccc4F)cc3)nn(C)c2n1.O=C(O)C(F)(F)F`, the figures for the Inhibition with Plasmodium falciparum [1], with Plasmodium falciparum [2] and with HepG2 were 99%, 74% and 81%, respectively.
In the case of `COc1ccc2nccc([C@@H](O)CN3CCC(NCc4nc5cc(F)c(F)cc5[nH]4)CC3)c2c1.O=C(O)C(=O)O`, the Inhibition in the assay on Plasmodium falciparum [1] was determined as 96%; in the assay with Plasmodium falciparum [2] it was 36%; in the assay on HepG2 it was 12%.
For the compound `CC[C@H](C)CNC(=O)c1cncc(-c2ccc(CNC3Cc4ccccc4C3)cc2)c1.O=C(O)C(F)(F)F`, the Inhibition with Plasmodium falciparum [1] is reported as 100%; with Plasmodium falciparum [2], 95%; in the assay with HepG2, 14%.
In the same order, the values of `CC(C)(C)NCCN(Cc1ccc(-c2ccc(C(F)(F)F)cc2)cc1)C(=O)Cn1c(CCc2cccc(F)c2F)nc(=O)c2ccccc21` are 99%, 68% and 46%.
The like results for `CCc1cc(NC2CCN(C)CC2)nc(Nc2cccc(OC)c2)n1` were, in that order, 93%, 37% and 22%.
Consider `Cc1ccc(C2(C)CC(C)(C)N(C(=O)COc3ccc4ccccc4c3)c3ccccc32)cc1` (stereo unspecified), for which the values for the Inhibition in the assay with Plasmodium falciparum [1], with Plasmodium falciparum [2] and in the assay with HepG2 were 100%, 98% and 0%, respectively.
For `CCN(CC)CCN(Cc1ccc(-c2ccc(C(F)(F)F)cc2)cc1)C(=O)Cn1c(CCc2cc(F)cc(F)c2)nc(=O)c2ccccc21.O=C(O)C(O)C(O)C(=O)O`, the Inhibition in the assay on Plasmodium falciparum [1] is listed as 91%; with Plasmodium falciparum [2] it was 80%; in the assay with HepG2, 30%.
As for `O=C(/C=C/c1ccc(Cl)c(Cl)c1)NCCCCCN1CCC(NC(=O)Nc2ccccc2Cl)CC1`, the results for the Inhibition in the assay on Plasmodium falciparum [1], in the assay with Plasmodium falciparum [2] and in the assay with HepG2 were 100%, 23% and 56%, respectively.
Consider `Cc1cc2cc(NC(=O)Nc3ccnc4ccccc34)ccc2n1C.Cl`, for which the values for the Inhibition in the assay with Plasmodium falciparum [1], in the assay with Plasmodium falciparum [2] and in the assay on HepG2 were 90%, 33% and 17%, respectively.
Take `COc1ccc(Nc2ncc3c(-c4ccc(NC(=O)c5cccc(C(F)(F)F)c5)cc4)c[nH]c3n2)cc1OC`: the Inhibition in the assay on Plasmodium falciparum [1] was found to be 89%; with Plasmodium falciparum [2], 30%; in the assay with HepG2, 26%.
Turning to `Cc1ccc(C)c(NC(=O)NC2CCN(c3ccnc(Nc4ccc(F)cc4)n3)C2)c1` (stereo unspecified), the Inhibition with Plasmodium falciparum [1] was 100%; with Plasmodium falciparum [2], 74%; with HepG2, 0%.
The like results for `CC(C)CCNc1nc2ccccc2nc1Nc1cccc(C(F)(F)F)c1` were, in that order, 98%, 99% and 12%.
Regarding `Cc1cc(NC(=O)c2ccc(-c3ccccc3)cc2)no1`, the Inhibition in the assay on Plasmodium falciparum [1] is given as 83%; in the assay with Plasmodium falciparum [2], 57%; in the assay on HepG2, 5%.
The like results for `O=c1[nH]c2c(cc1CNC1CCCCC1)c(-c1cccc(F)c1)nn2-c1ccccc1` were, in that order, 95%, 89% and 6%.
In the case of `O=C(Nc1cccc(N2CCC(NCc3cccnc3)CC2)c1)c1cccc(C(F)(F)F)c1`, the Inhibition in the assay with Plasmodium falciparum [1] is recorded as 98%; in the assay with Plasmodium falciparum [2], 2%; in the assay with HepG2, 26%.
The like results for `O=C(NC1CCN(CCCOc2ccnc3cc(Cl)ccc23)C1)c1ccc(Br)cc1` (stereo unspecified) were, in that order, 86%, 87% and 21%.
In the same order, the values of `Cc1ccc(Cn2nc(Cl)c(N3CCCNCC3)cc2=O)cc1NC(=O)Nc1ccc(-c2ccccc2)cc1.O=C(O)C(F)(F)F` are 100%, 55% and 90%.
The like results for `c1ccc(COc2ccc(Cn3ccc(-c4ccc(-n5ccnc5)cc4)n3)cc2)cc1.c1ccc(COc2ccc(Cn3nccc3-c3ccc(-n4ccnc4)cc3)cc2)cc1` were, in that order, 94%, 67% and 2%.
Consider `FC(F)(F)c1ccc2[nH]c(-c3ccc(-c4ccc(CN5CCN(c6cnccn6)CC5)cc4)s3)nc2c1.O=C(O)C(F)(F)F`, for which the figures for the Inhibition in the assay on Plasmodium falciparum [1], in the assay on Plasmodium falciparum [2] and in the assay with HepG2 were 100%, 99% and 23%, respectively.
The like results for `Cl.N=C(N)c1cc(Br)cc(NC(=O)Nc2cc(Br)cc(C(=N)N)c2)c1` were, in that order, 93%, 76% and 0%.
In the same order, the values of `Clc1ccccc1CCNCC1CCN(CC2CCCCC2)CC1.O=C(O)C(F)(F)F` are 97%, 38% and 45%.
In the same order, the values of `Cl.Fc1cc(Cl)ccc1Nc1ccnc(Nc2ccc3cn[nH]c3c2)n1` are 97%, 56% and 8%.
For the compound `CCCCCCCc1c2c(C)c(C(=O)OCC)nc-2cc2n1CC(C)=C2C.Cl`, the figures for the Inhibition in the assay with Plasmodium falciparum [1], in the assay with Plasmodium falciparum [2] and in the assay with HepG2 were 89%, 10% and 11%, respectively.
For `CN1CCCN(c2ccnc3cc4c(cc23)N(C(=O)c2ccccc2Cl)CC4)CC1.Cl`, the results for the Inhibition in the assay with Plasmodium falciparum [1], in the assay with Plasmodium falciparum [2] and in the assay on HepG2 were 88%, 30% and 4%, respectively.
With `COC(=O)Nc1cc(C(F)(F)F)ccc1N1CCC(CNS(=O)(=O)c2ccc(OC)cc2)CC1`, the Inhibition turned out to be 99% in the assay with Plasmodium falciparum [1], 95% with Plasmodium falciparum [2] and 13% in the assay with HepG2.
In the same order, the values of `CCCN(CCCN(CCCN(CCC)C(C)C)c1cc(C)nc(Nc2ccc(Cl)cc2)n1)C(C)C.O=C(O)C(=O)O` are 100%, 99% and 39%.
Consider `CCC(C(=O)Nc1cc(=O)[nH]c2nc(-c3ccco3)nn12)c1ccccc1` (stereo unspecified), for which the Inhibition is 87% in the assay with Plasmodium falciparum [1], 68% in the assay with Plasmodium falciparum [2] and 2% in the assay on HepG2.
In the same order, the values of `O=C(NCc1ccco1)c1ccc(CN2CCN(C(c3ccccc3)c3ccccc3)CC2)cc1` are 96%, 92% and 6%.
In the case of `CCN1CCN(c2cc(C)c3cc(NC(=O)c4ccc(OC)c([N+](=O)[O-])c4)ccc3n2)CC1`, the figures for the Inhibition in the assay on Plasmodium falciparum [1], in the assay on Plasmodium falciparum [2] and in the assay on HepG2 were 100%, 93% and 25%, respectively.
In the same order, the values of `O=C(O)C(F)(F)F.c1ccc(CCNCc2ccc(-c3ccc(CNC4CCN(Cc5ccccc5)CC4)cc3)nc2)cc1` are 100%, 99% and 34%.
Regarding `O=C(NCCCCN1CCCC2c3ccc(O)cc3CCC21)c1ccc(-c2ccccc2)cc1` (stereo unspecified), the Inhibition is 96% with Plasmodium falciparum [1]; 32% and 26% in the assay on HepG2.
Take `CCOc1ccc2c(=NN=Cc3ccc(F)cc3)cc(C)[nH]c2c1`: the figures for the Inhibition with Plasmodium falciparum [1], in the assay on Plasmodium falciparum [2] and with HepG2 were 100%, 99% and 22%, respectively.
In the same order, the values of `Cc1cc2cc(/C=C/C(=O)NC3CCC(CCN4CCc5ccc(C#N)cc5CC4)CC3)ccc2[nH]1.Cl` (stereo unspecified) are 85%, 49% and 6%.
For the compound `O=C(O)C(F)(F)F.O=C1COC(c2ccccc2)(c2ccccc2)CN1CC1CCN(Cc2ccc(O)cc2Cl)C1` (stereo unspecified), the Inhibition worked out at 85% in the assay on Plasmodium falciparum [1], 81% in the assay with Plasmodium falciparum [2] and 53% in the assay with HepG2.
In the case of `COc1ccccc1NC(=O)Nc1cccc(-c2ccc(-c3nc4cc(C(F)(F)F)ccc4[nH]3)cc2)c1`, the Inhibition with Plasmodium falciparum [1] is 100%; in the assay with Plasmodium falciparum [2] it was 76%; with HepG2, 28%.
In the case of `Cc1cnc(N)c(/C=C/c2cncc(C(=O)NCCc3ccc(Cl)cc3Cl)c2)c1.Cl`, the values for the Inhibition in the assay with Plasmodium falciparum [2] and in the assay on HepG2 were 100% and 2%, respectively.
Take `COc1cc(F)c2ncc(Cl)c(CCN3CCC(NCc4ccc5c(c4)OCCO5)CC3)c2c1.Cl`: the Inhibition in the assay with Plasmodium falciparum [1] is recorded as 97%; in the assay on Plasmodium falciparum [2], 92%; in the assay with HepG2, 35%.
In the same order, the values of `CCc1nc2ccc(C(=O)OC)nc2n1Cc1ccc2oc(-c3ccccc3N)c(Br)c2c1` are 93%, 75% and 8%.
Take `Cc1nc(N)nc(N)c1Oc1cccc(Cl)c1.O=S(=O)(O)O`: the Inhibition in the assay with Plasmodium falciparum [1] amounted to 94%; in the assay with Plasmodium falciparum [2], 0%; in the assay with HepG2 it was 49%.
The like results for `CC(=O)Nc1nnc(SCc2c(C)cc(C(C)(C)C)cc2C)s1` were, in that order, 98%, 91% and 3%.
Take `CCc1nnc2sc(-c3cccc(NC(=O)c4ccc(C)c([N+](=O)[O-])c4)c3)nn12`: the values for the Inhibition in the assay with Plasmodium falciparum [1], in the assay on Plasmodium falciparum [2] and in the assay with HepG2 were 82%, 46% and 10%, respectively.
`O=C(O)C(F)(F)F.O=S(=O)(NC1CCN(c2ccnc3cc(Cl)ccc23)C1)c1ccc(F)cc1` (stereo unspecified): the Inhibition amounted to 98% in the assay with Plasmodium falciparum [1], 88% in the assay on Plasmodium falciparum [2] and 3% with HepG2.
Regarding `O=C(CN1CCN(C(=O)c2ccco2)CC1)Nc1ccccc1Br`, the figures for the Inhibition with Plasmodium falciparum [1], in the assay with Plasmodium falciparum [2] and in the assay with HepG2 were 97%, 96% and 15%, respectively.
For `CN1C(=C2SC(=Nc3ccc4ncccc4c3)N(Cc3ccccc3)C2=O)Sc2ccc(Cl)cc21`, the Inhibition in the assay with Plasmodium falciparum [1] is 99%; in the assay with Plasmodium falciparum [2], 75%; in the assay on HepG2, 4%.
The like results for `Cc1cccc2nc(-c3ccc(-c4cccc(NC(=O)Nc5ccc(Cl)c(Cl)c5)c4)s3)[nH]c12` were, in that order, 100%, 36% and 46%.
In the same order, the values of `COc1ccc(S(=O)(=O)NCC2CCCN(CCCCCNC(=O)/C=C/c3ccc(Cl)c(Cl)c3)C2)cc1` (stereo unspecified) are 81%, 1% and 53%.
Turning to `CC(=O)Nc1ncc(C(=O)Nc2cccc(-c3ccc(-c4nc5cccc(C)c5[nH]4)cc3)c2)s1`, the Inhibition with Plasmodium falciparum [1] is reported as 100%; in the assay with Plasmodium falciparum [2], 78%; in the assay on HepG2 it was 69%.
Turning to `O=C(/C=C/c1ccc(Cl)c(Cl)c1)NCCCCCN1CCC(c2c[nH]c3cc(O)ccc23)CC1`, the Inhibition in the assay on Plasmodium falciparum [1] is listed as 100%; in the assay with Plasmodium falciparum [2] it was 2%; in the assay on HepG2, 32%.
